The full list was thinned out, with hits kept by preference.
AmpC inh no detg: blocks E. coli AmpC beta-lactamase in detergent-free assay; P00811; AID 485341; AmpC nitrocefin hydrolysis, absorbance 480 nm, 0.0001% Triton; 330,000 compounds, 0.52% hits; Potency, µM (series often up to 57.1 µM), for the others: at the highest dose activity change, negative = inhibition, actives largely listed as inhibitors;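 note: potency is the fitted concentration of half-maximal effect; plate controls were no compound for no effect and no enzyme for full effect; nearly all actives have a fitted effect of over 20% in size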
Target sequence (P00811 whole entry, looked up): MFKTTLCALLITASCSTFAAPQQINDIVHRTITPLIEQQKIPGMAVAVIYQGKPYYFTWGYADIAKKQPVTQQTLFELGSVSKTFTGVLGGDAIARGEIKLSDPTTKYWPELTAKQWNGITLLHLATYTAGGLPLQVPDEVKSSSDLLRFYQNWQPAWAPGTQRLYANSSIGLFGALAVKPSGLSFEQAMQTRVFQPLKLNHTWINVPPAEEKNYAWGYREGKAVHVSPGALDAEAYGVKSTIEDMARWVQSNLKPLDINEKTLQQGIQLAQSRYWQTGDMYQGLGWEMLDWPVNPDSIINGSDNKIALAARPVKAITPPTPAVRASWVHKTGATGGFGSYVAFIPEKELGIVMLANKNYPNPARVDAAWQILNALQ
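20 mM phosphate pH 7.0 + 0.01% (detergent screen) or 0.0001% Triton X-100; 5.3 nM AmpC reagent; cpd preinc 15 min RT; nitrocefin (800 uM stock) to start; A480 q20 s × 4 min; Activity was normalised to no-enzyme and no-compound control wells.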
NS1 function inh: influenza NS1 inhibition; Potency, µM (titrated, usually from 46.1 µM), for inactives: at the highest dose activity, positive = more growth; 270,000 compounds, 0.4% hits; calls by dose curve; note: potency is the fitted concentration of half-maximal effect; actives are rising curves; nearly all actives have a fitted effect of over 50% in size
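A cell-based growth assay was used: compounds that relieve NS1-induced slow growth of budding yeast raise OD600. Assay medium was yeast nitrogen base with ammonium sulphate and -URA supplement, pH 6.0, with 2% galactose.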
Shiga inhibitor: blocks Shiga toxin action in Vero cells; Vero cells, Shiga toxin protein synthesis inhibition reporter; 290,000 compounds, 9.2% hits; inhibition, % at 38.7 µM; AID 2315; in the data active = inhibition mostly above about 28%, no sharp cut-off; inactive = mostly below about 43%; note: 0% is about no effect
AmpC detergent: inhibitors of E. coli AmpC beta-lactamase with detergent. 370,000 compounds, 0.041% hits. Potency, µM (top dose mostly 114 µM), for inactives: at the highest dose activity change, negative = inhibition, actives largely listed as inhibitors. AmpC hydrolysis of nitrocefin, absorbance 480 nm, 0.01% Triton. P00811;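 note: potency is the fitted concentration of half-maximal effect; 0% = no-compound wells and -100% = no-enzyme wells; nearly all actives have a fitted effect of over 25% in size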
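AmpC (5.3 nM in the dispensed reagent) in 20 mM phosphate pH 7.0 with 0.01% (detergent screen) or 0.0001% Triton X-100 was preincubated with compounds for 15 min at room temperature. Nitrocefin was then added from an 800 uM solution, and hydrolysis was followed at 480 nm.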
Cycloheximide cs: counter-screen for Shiga toxin inhibitors: cycloheximide protein synthesis inhibition; cell reporter, cycloheximide protein synthesis inhibition counterscreen; max response, %; 300,000 compounds, 12% hits; in the data active = max response mostly above about 13%, no sharp cut-off; inactive = mostly below about 14%; note: read at 38.3 µM for the half of the compounds with a filed dose; 0% is about no effect
The depositor's hits bear a star; u = inconclusive; x = no result shown; + = active, no number. Unless noted, calls come from the whole dose curve; as a rule, active = well fitted curve in the direction sought with a large enough effect; inconclusive = small, poorly fitted or top-dose-only effect, or another doubt; inactive = no such curve, though single readings can be large; an effect the other way counts as inactive or inconclusive.

SMILES	AmpC inh no detg	NS1 function inh	Shiga inhibitor	AmpC detergent	Cycloheximide cs
NS(=O)(=O)c1ccc(CCNC(=O)c2coc3ccccc3c2=O)cc1	-20%	2%	-6	-1%	-1
CCC(=O)Nc1cc2nn(-c3ccc(OC)cc3)nc2cc1C	-9%	-4%	90*	-3%	52*
CC(=O)c1cccc(-n2c(CCC(=O)O)ccc2-c2cccs2)c1	-32%	-8%	52	-14%	26*
O=C(/C=C/Nc1ccccc1C(=O)O)c1cccs1	-15%	-20%	75*	1%	33*
CC1CC(C)(C)Nc2ccc(OC(=O)c3ccco3)cc21 (stereo unspecified)	-9%	-43%	121*	0%	49*
Fc1ccc(NC(=S)NCCN2CCOCC2)cc1	48%	6%	-6	-1%	9
Cc1nc2ccc(S(=O)(=O)CCC(=O)Nc3ccc(F)cc3C)cc2s1	x	x	x	-13%	x
CNC(=O)COC(=O)c1ccccc1Nc1ccccc1	-4%	-5%	118*	-8%	17*
O=C(c1ccc2c(c1)c(=O)oc1ccccc12)N1CCCCC1	x	-27%	x	x	x
COc1ccc2c(c1)CCc1c(C(=O)NC3CCCCC3)noc1-2	-15%	5%	59*	u	45*
COc1ccc2oc(=Nc3ccccc3)c(-c3nc4ccccc4[nH]3)cc2c1	-17%	-1%	71*	u	59*
O=C(Nc1ccc(-c2nc3ccccc3[nH]2)cc1)c1ccco1	-42%	0%	109*	0%	43*
C/C(=N\Nc1ccccc1)c1cccc(N)c1	-23%	7%	40	-5%	23*
CCc1ccc(-c2cc(C(=O)N3N=C(C(F)F)CC3(O)C(F)F)c3ccccc3n2)cc1 (stereo unspecified)	-40%	-38%	89*	-3%	28*
CC1CC(C)(C)Nc2ccc(N=O)cc21 (stereo unspecified)	-18%	x	79*	5%	51*
Cc1c(C(=O)Nc2ccccc2F)sc2ncnc(N(C)C3CCCCC3)c12	x	x	x	-5%	x
C/C(=N\NC(=S)Nc1cccc(C)c1)c1cccc(N)c1	-23%	18%	34	-13%	17
COC(=O)c1ccccc1NC(=O)Nc1ccc(C)cn1	0%	4%	8	1%	7
CCCCOc1cccc(C(=O)Nc2cc(NC(=O)c3ccco3)ccc2OC)c1	x	x	x	1%	x
CCOC(=O)c1ccc(NC(=O)Cn2ncc3c(C)n(Cc4ccccc4F)c(C)c3c2=O)cc1	x	x	x	4%	x
O=C(NCc1cccnc1)c1cc(-c2ccco2)on1	-8%	-25%	75*	1%	44*
O=C(CSc1ccc(Cl)cc1)NNC(=O)c1ccco1	-15%	1%	-8	2%	10
COC(=O)c1sccc1NC(=O)Nc1ccc(C)cc1C	-38%	-54%	-1	u	25
O=C(CSc1nnnn1-c1ccc2c(c1)OCCO2)OC1CCCCC1	-20%	-12%	102*	-5%	34*
Cc1nnc(NC(=O)c2cc(-c3ccco3)nc3ccccc23)s1	-9%	x	x	3%	x
SMILES	AmpC inh no detg	NS1 function inh	Shiga inhibitor	AmpC detergent	Cycloheximide cs
CC(=O)C1=C(O)C(=O)N(c2ccc(C)cc2)C1c1ccccn1 (stereo unspecified)	-15%	9%	37*	0%	22*
COc1ccc(CCNC(=S)Nc2ccccc2)cc1	-20%	-7%	3	-8%	15
O=C(O)c1cc(Cl)cc(Cc2cc(Cl)cc(C(=O)O)c2O)c1O	x	-3%	x	x	x
C/C(=N\NC(=O)c1cccc(S(=O)(=O)N2CCOCC2)c1)c1ccc(OCC(=O)N(C)C)cc1	-11%	x	x	-8%	x
CCn1c(=O)c2sccc2n(CC(=O)NCCC2=CCCCC2)c1=O	-11%	-2%	2	1%	-7
O=C(c1ccc(-c2ccccc2)cc1)c1ccccc1C(=O)N1CCOCC1	167%	-55%	-16	2%	14
COC(=O)c1sccc1NC(=O)COc1ccccc1Cl	-32%	-9%	+	u	33*
Cc1cccc(CNC(=O)c2ccccc2N)c1	-45%	8%	33	-1%	20*
CCOC(=O)CNC(=O)c1cc(-c2ccc3c(c2)OCCO3)oc1C	-2%	-2%	63*	-3%	44*
